From PubChem BioAssay (NCATS)
Inconclusive results are not listed. Where a call stands in place of a potency, no number is given. Values without a mark were called inactive. The source made the active and inactive calls. The call rests on the fitted dose curve; in most records, active means well fitted curve in the direction sought with a large enough effect; inconclusive means small, poorly fitted or top-dose-only effect, or another doubt; inactive means no such curve, though single readings can be large; an effect the other way counts as inactive or inconclusive.

Key:
MCC-13 = assay: qHTS assay to identify novel small-molecules to repurpose for Merkel cell carcinoma treatment (AID 1296009); details: MCC and control cell lines, CellTiter-Glo viability, 72 h; series mostly up to 46 µM; further: nearly all actives have a fitted effect of over 60% in size
In short: (§1)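 After compound transfer in DMSO, plates were kept 72 hr at 37 degree celsius. Luminescent ATP signal from CellTiter-Glo served as viability measure, normalized against DMSO and no-cell controls.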

MCC-26 = assay: as above; details: MCC and control cell lines, CellTiter-Glo viability, 72 h; series mostly up to 46 µM
In short: as §1

MKL-1 = assay: as above; details: MCC and control cell lines, CellTiter-Glo viability, 72 h; series mostly up to 46 µM
In short: as §1

MKL-2 = assay: as above; details: MCC and control cell lines, CellTiter-Glo viability, 72 h; series mostly up to 46 µM
In short: as §1

NIH3T3 = assay: as above; details: MCC and control cell lines, CellTiter-Glo viability, 72 h; at 44.8 µM (top of the series)
In short: as §1

WaGa = assay: as above; details: MCC and control cell lines, CellTiter-Glo viability, 72 h; series mostly up to 46 µM
In short: as §1

C33A = assay: Primary qHTS to identify gynecologic anti-cancer compounds using libraries of approved drugs and bioactive compounds (AID 1345084); details: Gynecologic cancer cell panel viability, ATPlite luminescence, 48 h; series mostly up to 57.5 µM; further: nearly all actives have a fitted effect of over 55% in size
In short: (§2)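 Five-point cytotoxicity, 48 h drug exposure at 37 C, 5% CO2, on cells seeded 16 h beforehand. ATP content read by ATPlite luminescence.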

CAOV3 = assay: as above; details: Gynecologic cancer cell panel viability, ATPlite luminescence, 48 h; series mostly up to 57.5 µM
In short: as §2

CASKI = assay: as above; details: Gynecologic cancer cell panel viability, ATPlite luminescence, 48 h; series mostly up to 57.5 µM
In short: as §2

UISO = assay: qHTS assay to identify novel small-molecules to repurpose for Merkel cell carcinoma treatment (AID 1296009); details: MCC and control cell lines, CellTiter-Glo viability, 72 h; series mostly up to 46 µM; further: nearly all actives have a fitted effect of over 60% in size
In short: as §1
Potency means the concentration at half of the fitted maximal effect.

COc1cc(C)nc(-n2nc(C)cc2OC)n1
Potency (MCC-13): inactive | Potency (MCC-26): inactive | Potency (MKL-1): inactive | Potency (MKL-2): inactive | outcome (NIH3T3): inactive | Potency (WaGa): inactive | Potency (C33A): inactive | Potency (CAOV3): inactive | Potency (CASKI): inactive

NC1CCN(c2nc3c(cc2F)c(=O)c(C(=O)O)cn3-c2ccc(F)cc2F)C1 (stereo unspecified)
Potency (MCC-13): inactive | Potency (MCC-26): inactive | Potency (MKL-1): inactive | Potency (MKL-2): inactive | outcome (NIH3T3): inactive | Potency (UISO): inactive | Potency (WaGa): inactive | Potency (C33A): inactive | Potency (CAOV3): inactive | Potency (CASKI): inactive

CCCCNC(=O)NS(=O)(=O)c1ccc(N)cc1
Potency (MCC-13): inactive | Potency (MCC-26): inactive | Potency (MKL-1): inactive | Potency (MKL-2): inactive | Potency (UISO): inactive | Potency (WaGa): inactive | Potency (C33A): inactive | Potency (CAOV3): inactive | Potency (CASKI): inactive

C=C[C@@]1(C)CC(=O)[C@]2(O)[C@@]3(C)[C@@H](O)CCC(C)(C)[C@@H]3[C@H](O)[C@H](OC(C)=O)[C@@]2(C)O1
Potency (MCC-13): inactive | Potency (MCC-26): inactive | Potency (MKL-1): inactive | Potency (MKL-2): inactive | Potency (UISO): inactive | Potency (WaGa): inactive | Potency (C33A): inactive | Potency (CAOV3): inactive | Potency (CASKI): inactive

Cl/C(=C\n1cncn1)c1ccc(Cl)cc1Cl
Potency (MCC-13): inactive | Potency (MCC-26): inactive | Potency (MKL-1): inactive | Potency (MKL-2): inactive | Potency (UISO): inactive | Potency (WaGa): inactive | Potency (C33A): inactive | Potency (CAOV3): inactive | Potency (CASKI): inactive

CCN(CC)CCOC(=O)C(Cc1cccc2ccccc12)CC1CCCO1 (stereo unspecified)
Potency (MCC-13): inactive | Potency (MCC-26): inactive | Potency (MKL-1): inactive | Potency (MKL-2): inactive | Potency (UISO): inactive | Potency (WaGa): inactive | Potency (C33A): inactive

CCN(CC)CCNC(=O)c1cc(Br)c(N)cc1OC
Potency (MCC-13): inactive | Potency (MCC-26): inactive | Potency (MKL-1): inactive | Potency (MKL-2): inactive | Potency (UISO): inactive | Potency (WaGa): inactive | Potency (C33A): inactive | Potency (CAOV3): inactive | Potency (CASKI): inactive

COc1cc(C(=O)N2CCCCCCC2)cc(OC)c1OC
Potency (MCC-13): inactive | Potency (MCC-26): inactive | Potency (MKL-1): inactive | Potency (MKL-2): inactive | Potency (UISO): inactive | Potency (WaGa): inactive | Potency (C33A): inactive | Potency (CAOV3): inactive | Potency (CASKI): inactive

CCCN(CCc1cccs1)[C@H]1CCc2c(O)cccc2C1
Potency (MCC-13): inactive | Potency (MCC-26): inactive | Potency (MKL-1): inactive | Potency (MKL-2): inactive | outcome (NIH3T3): inactive | Potency (UISO): inactive | Potency (C33A): inactive | Potency (CASKI): inactive

Nc1ccc(S(=O)(=O)Nc2cnc3ccccc3n2)cc1
Potency (MCC-13): inactive | Potency (MCC-26): inactive | Potency (MKL-1): inactive | Potency (MKL-2): inactive | outcome (NIH3T3): inactive | Potency (UISO): inactive | Potency (WaGa): inactive | Potency (C33A): inactive | Potency (CAOV3): inactive | Potency (CASKI): inactive

CC(C)CCCC(C)N (stereo unspecified)
Potency (MCC-13): inactive | Potency (MCC-26): inactive | Potency (MKL-1): inactive | Potency (MKL-2): inactive | outcome (NIH3T3): inactive | Potency (UISO): inactive | Potency (WaGa): inactive | Potency (C33A): inactive | Potency (CAOV3): inactive | Potency (CASKI): inactive

CC(=O)N[C@@H](CCC(=O)O)C(=O)O
Potency (MCC-13): inactive | Potency (MCC-26): inactive | Potency (MKL-1): inactive | Potency (MKL-2): inactive | outcome (NIH3T3): inactive | Potency (UISO): inactive | Potency (WaGa): inactive | Potency (C33A): inactive | Potency (CAOV3): inactive | Potency (CASKI): inactive

NC(N)=NN=C(/C=C/c1ccc([N+](=O)[O-])o1)/C=C/c1ccc([N+](=O)[O-])o1
Potency (MCC-13): 2660 nM (active) | Potency (MCC-26): 2660 nM (active) | Potency (MKL-1): 376 nM (active) | Potency (MKL-2): 237 nM (active) | Potency (UISO): 841 nM (active) | Potency (WaGa): 237 nM (active) | Potency (C33A): 12600 nM (active) | Potency (CAOV3): 6310 nM (active)

O=C(O)CCC(=O)Nc1ccc(S(=O)(=O)Nc2nccs2)cc1
Potency (MCC-13): inactive | Potency (MCC-26): inactive | Potency (MKL-1): inactive | Potency (MKL-2): inactive | Potency (UISO): inactive | Potency (WaGa): inactive | Potency (C33A): inactive | Potency (CAOV3): inactive | Potency (CASKI): inactive

C[C@@H](O)[C@H]1C(=O)N2C(C(=O)O)=C([C@H]3CCCO3)S[C@H]12
Potency (MCC-13): inactive | Potency (MCC-26): inactive | Potency (MKL-1): inactive | Potency (MKL-2): inactive | outcome (NIH3T3): inactive | Potency (UISO): inactive | Potency (WaGa): inactive | Potency (C33A): inactive | Potency (CASKI): inactive

O=C(CN1CCN(Cc2ccc3c(c2)OCO3)CC1)N1c2ccccc2Sc2ccccc21
Potency (MCC-13): inactive | Potency (MCC-26): inactive | Potency (MKL-1): inactive | Potency (MKL-2): inactive | outcome (NIH3T3): inactive | Potency (UISO): inactive | Potency (WaGa): inactive | Potency (C33A): inactive | Potency (CAOV3): inactive | Potency (CASKI): inactive

O=C(O)CCNC(=O)c1ccccc1
Potency (MCC-13): inactive | Potency (MCC-26): inactive | Potency (MKL-1): inactive | Potency (MKL-2): inactive | Potency (UISO): inactive | Potency (WaGa): inactive | Potency (C33A): inactive | Potency (CAOV3): inactive | Potency (CASKI): inactive

O=C(O)C1(C(=O)O)CCC1.[NH2-].[NH2-].[Pt+2]
Potency (MCC-13): inactive | Potency (MCC-26): inactive | Potency (MKL-1): inactive | Potency (MKL-2): inactive | Potency (UISO): inactive | Potency (WaGa): inactive | Potency (C33A): inactive | Potency (CAOV3): inactive | Potency (CASKI): inactive

CN(C)CCOC(c1ccc(Cl)cc1)c1ccccn1 (stereo unspecified)
Potency (MCC-13): inactive | Potency (MCC-26): inactive | Potency (MKL-1): inactive | Potency (MKL-2): inactive | Potency (UISO): inactive | Potency (WaGa): inactive

CCOc1cc(OCC)c(C(=O)CCC(=O)O)cc1OCC
Potency (MCC-13): inactive | Potency (MCC-26): inactive | Potency (MKL-1): inactive | Potency (MKL-2): inactive | outcome (NIH3T3): inactive | Potency (UISO): inactive | Potency (WaGa): inactive | Potency (C33A): inactive | Potency (CAOV3): inactive | Potency (CASKI): inactive

CC(C)NCC(O)c1ccc2ccccc2c1 (stereo unspecified)
Potency (MCC-13): inactive | Potency (MCC-26): inactive | Potency (MKL-1): inactive | Potency (MKL-2): inactive | outcome (NIH3T3): inactive | Potency (UISO): inactive | Potency (WaGa): inactive | Potency (C33A): inactive | Potency (CAOV3): inactive | Potency (CASKI): inactive

O=C(O)CCc1nc2ccccc2[nH]1
Potency (MCC-13): inactive | Potency (MCC-26): inactive | Potency (MKL-1): inactive | Potency (MKL-2): inactive | Potency (UISO): inactive | Potency (WaGa): inactive | Potency (C33A): inactive | Potency (CAOV3): inactive | Potency (CASKI): inactive

CC1(COc2ccc(CC3SC(=O)NC3=O)cc2)CCCCC1 (stereo unspecified)
Potency (MCC-13): inactive | Potency (MCC-26): inactive | Potency (MKL-1): inactive | Potency (MKL-2): inactive | outcome (NIH3T3): inactive | Potency (C33A): inactive | Potency (CAOV3): inactive | Potency (CASKI): inactive

CCOC(=O)[C@@](C)(N)Cc1ccc(O)c(O)c1
Potency (MCC-13): inactive

N=C(N)N1CCc2ccccc2C1
activity change, negative = cytotoxicity (MCC-13): 22.3% [at 4.84 µM] | activity change, negative = cytotoxicity (MCC-26): -4.65% [at 4.84 µM] | activity change, negative = cytotoxicity (MKL-1): -2.59% [at 4.84 µM] | activity change, negative = cytotoxicity (MKL-2): -8.08% [at 4.84 µM] | activity change, negative = cytotoxicity (UISO): -8.38% [at 4.84 µM] | activity change, negative = cytotoxicity (WaGa): -9.27% [at 4.84 µM] | activity change, negative = cytotoxicity (C33A): -2.35% [at 6.55 µM] | activity change, negative = cytotoxicity (CAOV3): 8.37% [at 6.55 µM] | activity change, negative = cytotoxicity (CASKI): -9.81% [at 6.55 µM]
